In all, about 310,000 compounds went through this assay and about 1,000 (0.32%) were called active. The rule behind the calls is not given here. The list is a sample of the results. Entries with a potency or affinity are not part of this list.
experiment: Inhibition of PhoP regulon, Salmonella typhi GFP reporter cells, confirmation, 4 h (AID 1850); conditions: Salmonella Typhi PhoP-promoter GFP reporter, fluorescence, at 50 µM, active compounds read high;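 note: 0% = induced wells with vehicle and 100% = uninduced wells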

Compound | inhibition
CC(=O)c1c(C)[nH]c(C(=O)N2CCN(c3ccccn3)CC2)c1C | 2.98% (inactive)
Nc1nnc(SCC(=O)OCC(=O)c2ccccc2Br)s1 | 1.19% (inactive)
C#CCOCCOCCOCCNc1nc(N2CCN(C(=O)CCCCCCCCCCNC(=O)[C@H](CCC(=O)O)n3cc(CCCCCN)nn3)CC2)nc(N2CCN(C(=O)CCCCCCCCCCNC(=O)[C@@H]([C@H](C)O)n3cc(C)nn3)CC2)n1 | -1.84% (inactive)
C#CCOCCOCCOCCNc1nc(N2CCN(C(=O)Cn3cc(CCCCN)nn3)CC2)nc(N2CCN(C(=O)[C@H]([C@@H](C)CC)n3cc(CCCN=C(N)N)nn3)CC2)n1 | 5.45% (inactive)
C#CCOCCOCCOCCNc1nc(N2CCN(C(=O)CCCCCCCCCCNC(=O)Cn3cc(C[C@@H](C)O)nn3)CC2)nc(N2CCN(C(=O)CCCCCCCCCCNC(=O)[C@@H](CCC(=O)O)n3cc(CCCCCN)nn3)CC2)n1 | -25.1% (inactive)
C#CCOCCOCCOCCNc1nc(N2CCOCC2)nc(N2CCN(C(=O)CCCCCCCCCCNC(=O)[C@@H]([C@H](C)CC)n3cc(CCCCCN)nn3)CC2)n1 | 2.64% (inactive)
C#CCOCCOCCOCCNc1nc(N2CCN(C(=O)CCCCCCCCCCNC(=O)Cn3cc(C[C@@H](C)O)nn3)CC2)nc(N2CCN(C(=O)CCCCCCCCCCNC(=O)[C@@H]([C@H](C)O)n3cc(C)nn3)CC2)n1 | -25.3% (inactive)
C#CCOCCOCCOCCNc1nc(N2CCN(C(=O)CCCCCCCCCCNC(=O)Cn3cc(CCCCCN)nn3)CC2)nc(N2CCN(C(=O)CCCCCCCCCCNC(=O)[C@H](CO)n3cc(CCCCCN)nn3)CC2)n1 | 16.5% (inactive)
C#CCOCCOCCOCCNc1nc(N2CCN(C(=O)Cn3cc(CCCN=C(N)N)nn3)CC2)nc(N2CCN(C(=O)[C@H]([C@@H](C)CC)n3cc(CCCCN)nn3)CC2)n1 | -18% (inactive)
C#CCOCCOCCOCCNc1nc(N2CCN(C(=O)CCCCCCCCCCNC(=O)Cn3cc(CCCCCN)nn3)CC2)nc(N2CCN(C(=O)CCCCCCCCCCNC(=O)Cn3cc(C[C@@H](C)O)nn3)CC2)n1 | -2.3% (inactive)
CN(CC(=O)NCc1ccncc1)S(=O)(=O)c1ccc(F)cc1 | 9.34% (inactive)
COc1cc(C(=O)NCC(=O)N/N=C(\C)Cc2ccccc2)cc(OC)c1OC | 8.05% (inactive)
Cc1cccc(CC(C)NC(=O)c2cc(COc3ccc(C)c(C)c3)on2)n1 (stereo not drawn) | -0.63% (inactive)
CCN(CC(=O)N1CCC(C(N)=O)CC1)S(=O)(=O)c1ccc(Cl)cc1 | -8.55% (inactive)
Cc1ccc(-c2noc(CSc3nnc(CCc4ccccc4)n3-c3ccccc3)n2)cc1 | -7.22% (inactive)
CCCCc1ccc(NC(=O)Nc2c(C)n(C)n(-c3ccccc3)c2=O)cc1 | -5.72% (inactive)
O=C(NNC(=O)C1C2C=CC(C2)C1C(=O)O)c1cc(Cl)ccc1O (stereo not drawn) | -4.67% (inactive)
COc1ccc(C2NCCc3c2[nH]c2ccccc32)cc1CSc1nc2ccccc2s1 (stereo not drawn) | -3.05% (inactive)
COc1cc(C2NCCc3c2[nH]c2ccccc32)ccc1OC(C)C (stereo not drawn) | -4.21% (inactive)
CC(=O)N1CCN(S(=O)(=O)c2cccc(C(=O)NNC(=O)COc3ccc(Cl)cc3C)c2)CC1 | 3.91% (inactive)
COc1ccc(Cn2c(O)c(/C=N/NC(=O)c3ccccc3O)c(=O)[nH]c2=O)cc1 | -3.02% (inactive)
Cc1ccccc1NC(=S)NCC(c1cccnc1)N(C)C (stereo not drawn) | 4.06% (inactive)

Compound | inhibition
CSc1ccc(CN2CCc3c([nH]c4ccccc34)C2)cc1 | 2.22% (inactive)
COc1ccccc1CN1CCc2c([nH]c3ccccc23)C1 | 3.76% (inactive)
Cc1cccc(CN2CCc3c([nH]c4ccccc34)C2)c1 | 8.05% (inactive)
Clc1cccc(CN2CCc3c([nH]c4ccccc34)C2)c1 | 1.94% (inactive)
O=C(C1CCCN(S(=O)(=O)c2cccc3nonc23)C1)N1CCC(Cc2ccccc2)CC1 (stereo not drawn) | -9.59% (inactive)
CS(=O)(=O)c1ccc(Cl)c(C(=O)NC2CCSc3ccccc32)c1 (stereo not drawn) | 12.6% (inactive)
COc1ccccc1/C=N/NC(=O)c1ccc(-c2ccccc2)cc1 | -0.08% (inactive)
COc1ccc(C2CC(=O)C3=C(C2)Nc2ccccc2NC3c2coc3ccccc3c2=O)cc1OC (stereo not drawn) | -2.61% (inactive)
COc1ccc(/C=N/Nc2cc(C)nc3ccc(OC)cc23)c(OC)c1 | 0.09% (inactive)
COc1ccc2nc(C)cc(N/N=C/c3ccc(F)cc3)c2c1 | -3.4% (inactive)
Cc1ccc(Nc2cc(C)nc3ccccc23)c(C)c1 | 10.4% (inactive)
COc1cccc2c(N/N=C/c3ccccc3)cc(C)nc12 | 0.63% (inactive)
Cc1cc(Nc2ccc(C)c(C)c2)c2ccccc2n1 | -4.07% (inactive)
Cc1ccc2nc(C)cc(N/N=C/c3cccc(O)c3)c2c1 | -4.26% (inactive)
CC(=O)c1ccc(Nc2cc(C)nc3c(C)cc(C)cc23)cc1 | 7.05% (inactive)
COc1ccc(Nc2cc(C)nc3c(C)cccc23)cc1OC | -3.72% (inactive)
CCCCOc1ccc(NC(=O)C(=O)NCCCn2ccnc2)cc1 | -4.73% (inactive)
CC[C@H](C)[C@@H]1NC(=O)c2cc([N+](=O)[O-])cc(F)c2NCCCC[C@@H](C(N)=O)NC(=O)[C@H](CCCCN)NC1=O | 1.42% (inactive)
CCOc1ccc(CNc2nnnn2C)cc1OC | -3.66% (inactive)
COc1ccc(NS(=O)(=O)c2cccc(NC(=O)NCCCl)c2)cc1 | -19.5% (inactive)
CC(=O)Nc1ccc(/C=N/N2C(=O)NC(C)(c3ccc(OC(F)F)cc3)C2=O)cc1 (stereo not drawn) | -10% (inactive)
Cc1ccc(NC(=O)CSCC(=O)Nc2ncc3c(n2)CC(c2ccco2)CC3=O)cc1 (stereo not drawn) | 2.49% (inactive)

Compound | inhibition
CCOc1cc(/C=C2\CCCC(C(=O)C(F)(F)F)=C2O)ccc1O | -4.72% (inactive)
CN(CC(=O)Nc1cccc(F)c1)C(=O)c1ccncc1 | -3.54% (inactive)
CCOC(=O)N1CCN(C2CCCN(C(=O)c3ccccc3SC)C2)CC1 (stereo not drawn) | 4.8% (inactive)
O=C(COc1ccccc1C(=O)c1cnn(-c2ccccc2)c1)Nc1ccccc1 | -4.89% (inactive)
COc1cc(OC)cc(C(=O)NNC(=O)c2ccc(S(=O)(=O)N(C)c3ccccc3OC)cc2)c1 | 15.6% (inactive)
Cc1cccc(Nc2cc(C)nc3ccccc23)c1 | 5.71% (inactive)
Cc1cc(N/N=C/c2ccc(N(C)C)cc2)c2ccccc2n1 | 0.75% (inactive)
COc1cccc2c(N/N=C/c3ccc(O)c(O)c3)cc(C)nc12 | -4.34% (inactive)
COc1ccc(Nc2cc(C)nc3ccccc23)cc1 | 13.4% (inactive)
Cc1cc(N/N=C/c2ccc(O)cc2O)c2ccccc2n1 | -3.45% (inactive)
Cc1cc(N/N=C/c2ccccc2O)c2ccccc2n1 | -0.61% (inactive)
Cc1cccc(N2C(=O)C(Oc3ccc(Cl)cc3Cl)C2C(=O)O)c1C (stereo not drawn) | -8.69% (inactive)
Cc1nnc(Cn2cnc3c2c(=O)n(C)c(=O)n3C)o1 | 6.26% (inactive)
O=C(COc1ccc(/C=N/NC(=O)c2ccncc2)cc1)Nc1ccccc1 | -0.13% (inactive)
CCOC(=O)c1c(-c2ccccc2)oc2ccc(OCC)cc12 | -1.51% (inactive)
CCOC(=O)c1c(-c2ccccc2)oc2ccc(OCC(O)CN(C)C)cc12 (stereo not drawn) | -1.17% (inactive)
Cc1ccc(-n2ncc3c(SCc4ccccn4)ncnc32)c(C)c1 | -1.44% (inactive)
c1ccc(Cn2ccc(-c3cnc(-c4ccccc4)s3)n2)cc1 | 9.82% (inactive)
Nc1[nH]ncc1-c1ccc(F)cc1 | -6.64% (inactive)
Nc1[nH]ncc1-c1ccc(Cl)cc1 | 9.56% (inactive)
CCc1nnc(NC(=O)Nc2ccccc2OC)s1 | 1.12% (inactive)
O=C(N/N=C/c1cc(Cl)cc([N+](=O)[O-])c1O)NC12CC3CC(CC(C3)C1)C2 | 7.74% (inactive)

Compound | inhibition
COc1ccccc1/C=N/NC(=O)c1cccc(NC(=O)c2ccccc2C)c1 | 8.56% (inactive)
COc1ccc(N2CC(C(=O)Nc3ccc([N+](=O)[O-])cc3Br)CC2=O)cc1 (stereo not drawn) | 6.01% (inactive)
COc1ccc(N2CC(C(=O)N/N=C/c3ccc([N+](=O)[O-])cc3)CC2=O)cc1 (stereo not drawn) | 0.01% (inactive)
CC(C)(C)N/N=C/c1cc(Cl)cc([N+](=O)[O-])c1O | -7.27% (inactive)
CCc1ccc(N2CC(C(=O)N/N=C/c3ccccc3)CC2=O)cc1 (stereo not drawn) | -5.31% (inactive)
Cc1cc(C(=O)N/N=C/c2cc(Cl)cc([N+](=O)[O-])c2O)c2ccccc2n1 | 15.1% (inactive)
CCc1ccc(N2CC(C(=O)N/N=C/c3cccc([N+](=O)[O-])c3)CC2=O)cc1 (stereo not drawn) | -13.7% (inactive)
CCCCNC(=O)CCn1c(=O)c2ccccc2n(Cc2ccc(Cl)cc2)c1=O | 5.58% (inactive)
CCOC(=O)C(C)Oc1cccc2c(=O)n(CC(=O)N3CCCc4ccccc43)ccc12 (stereo not drawn) | 2.67% (inactive)
COc1ccc(Cn2c(=O)oc3ccc(C)cc32)cc1 | 10.7% (inactive)
O=C(CSc1ccccc1)Nc1ccc(N2CCOCC2)c(F)c1 | -2.5% (inactive)
Cc1ccc(CC2C(=O)N(C)C(=O)N(C)C2=O)s1 | 5.58% (inactive)
CCOc1ccc(N(CC(=O)Nc2ccc(OC)cc2)S(=O)(=O)c2c(C)[nH]c(=O)[nH]c2=O)cc1 | -6.24% (inactive)
NCCc1nnc(SCC(N)=O)o1 | -11.5% (inactive)
O=C(N/N=C/c1ccc([N+](=O)[O-])cc1)c1cccc2cc[nH]c12 | 20.2% (inactive)
O=[N+]([O-])c1cc(Cl)cc(/C=N/NC(=S)Nc2cc(S(=O)(=O)N3CCOCC3)ccc2Cl)c1O | -3.6% (inactive)
O=C(N/N=C/c1cc([N+](=O)[O-])ccc1O)C1C2CCCCC21 (stereo not drawn) | -4.14% (inactive)
Cc1ccc(NC(=O)CCC(=O)N/N=C/c2cc([N+](=O)[O-])ccc2O)cc1 | -3.42% (inactive)
O=S(=O)(c1ccc(NC(=S)N/N=C/c2ccc(O)c(O)c2)cc1)N1CCOCC1 | 9.73% (inactive)
O=C(N/N=C/c1cccc([N+](=O)[O-])c1)c1cccc2cc[nH]c12 | -2.43% (inactive)
Cc1ccccc1NC(=O)CCC(=O)N/N=C/c1cc([N+](=O)[O-])ccc1O | -5.84% (inactive)
O=C(N/N=C/c1cc([N+](=O)[O-])ccc1O)C1CCCCC1 | -0.28% (inactive)

— PubChem BioAssay AID1850 (Southern Research Specialized Biocontainment Screening …, 2009)
